The whole screen tested about 96,000 compounds, of which about 19,000 (20%) were called active.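 How the source made its calls: active means blocking of liver enzyme CYP2C9 beyond about 50% at 5 µM (limit read from the data); inactive means the rest.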 The list is a sample of the results.
biological target: Cytochrome P450 2C9 (Homo sapiens) (UniProt P11712); test: blockers of cytochrome P450 2C9 activity – biochemical, luminescence, ADME assay, primary screen (AID 777); settings: CYP2C9 Supersomes, luciferin-H conversion, at 5 µM, active compounds read high
Sequence (P11712 whole entry, looked up): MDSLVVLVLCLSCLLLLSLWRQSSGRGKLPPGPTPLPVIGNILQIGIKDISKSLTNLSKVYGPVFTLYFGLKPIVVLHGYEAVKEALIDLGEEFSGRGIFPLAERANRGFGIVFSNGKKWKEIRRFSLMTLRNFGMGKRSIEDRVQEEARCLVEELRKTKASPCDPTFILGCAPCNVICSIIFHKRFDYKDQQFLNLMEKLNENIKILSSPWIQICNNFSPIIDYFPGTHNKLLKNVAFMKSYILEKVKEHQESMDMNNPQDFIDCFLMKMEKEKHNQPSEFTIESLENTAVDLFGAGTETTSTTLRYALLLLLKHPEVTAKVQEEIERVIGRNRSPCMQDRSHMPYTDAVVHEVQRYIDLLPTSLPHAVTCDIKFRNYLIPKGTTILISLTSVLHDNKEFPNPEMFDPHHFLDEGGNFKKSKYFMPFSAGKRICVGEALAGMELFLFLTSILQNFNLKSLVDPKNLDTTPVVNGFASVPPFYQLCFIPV

Compound | inhibition
CC1(C)Cc2c(C#N)c(SCc3nc4ccccc4[nH]3)nc(N3CCOCC3)c2CO1 | 96.2% (active)
COc1ccc2c(c1OC)C(=O)N(c1ncn[nH]1)C2 | -23.9% (inactive)
CCOC(=O)Cc1c(C)nc2c(C#N)c(C)nn2c1C | -3.2% (inactive)
CSc1nc2nc3c(c(=O)n2[nH]1)CCC3 | -13.2% (inactive)
O=C(Nc1cccc2ccccc12)c1onc2c1CCCC2 | -38.6% (inactive)
CC(C)CNC(=O)COC(=O)/C=C/c1ccccc1[N+](=O)[O-] | -41.6% (inactive)
O=C(CSc1n[nH]c(-c2cccnc2)n1)Nc1ccnc2ccccc12 | 91.5% (active)
O=C(CCCCCn1c(=O)[nH]c2ccccc2c1=O)NCCc1c[nH]c2ccccc12 | 63.8% (active)
CC(=O)N1C(=O)C2(Nc3ccccc3N2)c2ccccc21 | 4.4% (inactive)
O=P(c1ccc2c(c1)OCCO2)(N1CCOCC1)N1CCOCC1 | 24.8% (inactive)
Cc1c(C(=O)OCC(=O)N(CCC#N)c2ccccc2)oc2c1ccc1ccccc12 | -74.8% (inactive)
O=C(CCN1C(=O)COc2ccccc21)NCCCN1CCN(c2ccc(F)cc2)CC1 | 3.9% (inactive)
Cc1ccc(OCC(=O)N/N=C/c2ccncc2)cc1 | 86.7% (active)
O=C(CNC(=O)c1cc2c(s1)CCC2)Nc1ccccc1Br | 30% (inactive)
CCCc1nc(N)nc2c1C(=O)CC(C)(C)C2 | -35.3% (inactive)
CCOC(=O)C1(S(=O)(=O)c2ccccc2)CCN(Cc2ccccc2)CC1 | 8.3% (inactive)
Cc1ccccc1-n1nnc2c(=O)oc3ccccc3c21 | 5.8% (inactive)
CCOC(=O)CCc1c(C)c(C#N)c2[nH]c3ccccc3n2c1=O | 64.1% (active)
O=S(=O)(c1cccs1)N1CCc2ccccc2C1 | -206% (inactive)
CCCCN1C(=O)/C(=C2/C=CC=CN2C)SC1=S | -5% (inactive)
FC(F)(F)c1nnc2ccc(N3CCN(c4ccccc4)CC3)nn12 | 27.4% (inactive)
COc1ccccc1NC(=O)C1=C(C)NC2=C(C(=O)CCC2)C1c1ccc(C)o1 (stereo not given) | 10.7% (inactive)
CCCC(=O)Nc1ccc2c(c1)nc1n2CCSC1 | 3.2% (inactive)
CCOC(=O)c1sc(/N=C/Nc2nc(C)c(C(=O)OCC)s2)nc1C | 29.2% (inactive)
COc1ccc(N2CCN(Cc3cc(=O)oc4ccc5ccccc5c34)CC2)cc1 | 22.6% (inactive)

Compound | inhibition
CCC(=O)OCc1c(C(F)(F)F)nn(C)c1Oc1cccc(C(F)(F)F)c1 | 34% (inactive)
COc1ccc(NC(=O)C(NC(C)=O)C(=O)NCc2ccccc2Cl)cc1 (stereo not given) | 37.2% (inactive)
Cc1cc2ccccc2n1CCNC(=O)COc1ccc2ccccc2c1 | 33.5% (inactive)
O=C(Nc1ncc2c(n1)CC(c1ccco1)CC2=O)c1ccc(Cl)cc1 (stereo not given) | 31.2% (inactive)
CC1CCCCC1NC(=O)CCS(=O)(=O)c1cccc2nonc12 (stereo not given) | 7.9% (inactive)
O=C(c1ccc2c(c1)OCCO2)C1CCN(S(=O)(=O)c2cccc(F)c2)CC1 | -18.3% (inactive)
CS(=O)(=O)N(Cc1ccc(Cl)cc1)c1ccc(C(=O)NCCSCc2ccco2)cc1 | 74.1% (active)
O=c1cccc(-c2ccc(Br)cc2)o1 | -19.8% (inactive)
O=C1CSC(c2cccc(F)c2)N1c1ccccc1F (stereo not given) | 3% (inactive)
CCN(CC)S(=O)(=O)c1ccc2nc(COC(=O)c3n[nH]c4ccccc34)[nH]c2c1 | 77.2% (active)
COC(=O)COc1ccc(S(=O)(=O)N2CCOCC2)cc1 | -8.2% (inactive)
COc1ccc(N2CCN(C(=O)CNC(=O)c3ccc(C(C)(C)C)cc3)CC2)cc1 | 22.1% (inactive)
O=C(COC(=O)CCc1c[nH]c(=O)[nH]1)Nc1ccccc1Cl | -6% (inactive)
Cc1ccc(C(=O)Nc2ccc3c(c2)OCO3)cc1S(=O)(=O)N1CCCCC1 | 93.3% (active)
Clc1ccc(C2CC(c3cccs3)n3ncnc3N2)cc1Cl (stereo not given) | 53.2% (active)
CS(=O)(=O)N1CCN(C(=O)Cc2ccccc2)CC1 | -5.4% (inactive)
CC(=NC1CCN(Cc2ccccc2)CC1)c1c(O)[nH]c(=O)[nH]c1=O | -1.3% (inactive)
CCN(CC)CCNC(=O)CCCCCn1c(=O)[nH]c2cc(C(=O)OC)ccc2c1=O | 2.6% (inactive)
COc1ccccc1C(=O)N1CCN=C1SCc1cccnc1 | 58.4% (active)
COc1ccc(-n2ncc3c(N4CCc5ccccc54)ncnc32)cc1 | -29.5% (inactive)
CCn1c(SCC(=O)NCC2CCCO2)nc2cc(S(=O)(=O)N3CCCCC3)ccc21 (stereo not given) | 50.2% (active)
O=C(CCn1c(SCC(=O)c2ccccc2)nc2ccccc2c1=O)NCc1ccc(F)cc1 | 91.5% (active)
CCCOc1ccc(C2NC(=O)NC(c3ccccc3)=C2C(C)=O)cc1OCC (stereo not given) | 37.3% (inactive)
COc1ccc(CN(C(=O)c2cccs2)c2nccs2)cc1OC | 99% (active)
CON(C)S(=O)(=O)c1ccc2c(c1)NC(=O)C1CCCN21 (stereo not given) | 44% (inactive)

Compound | inhibition
CCOC(=O)CCCNC(=O)CN1C(=O)NC(CCc2ccccc2)C1=O (stereo not given) | -3.9% (inactive)
COC(=O)[C@@H](NC(=O)Nc1cc(Cl)ccc1C)C(C)C | 10% (inactive)
O=C(CN1CCN(S(=O)(=O)c2ccc3ccccc3c2)CC1)NC(=O)NC1CCCCC1 | -18.3% (inactive)
N#CCSc1nc2ccc(N3CCOCC3)cc2c(=O)n1CCc1ccccc1 | 30.9% (inactive)
Cc1cc(C)c(NC(=O)CS(=O)CC(=O)Nc2cccnc2)c(C)c1 (stereo not given) | 22.7% (inactive)
CCOC(=O)c1sc(NC(=O)CCN2CCOCC2)c(C(=O)OCC)c1C | 40.4% (inactive)
O=C1Nc2ccccc2C12Nc1ccccc1S2 (stereo not given) | 37.5% (inactive)
Oc1c(C(c2ccccn2)N2CCOCC2)ccc2cccnc12 (stereo not given) | -11.4% (inactive)
CCOc1ccc(Nc2nc(Cc3nnc(SCC(=O)NC4CCCC4)n3C)cs2)cc1 | 65.6% (active)
Cc1ccccc1-c1ccc(Nc2ccc(C(=O)N3CCOCC3)cc2)nn1 | 34.1% (inactive)
N#C/C(=C/c1ccc(Cl)cc1)NC(=O)c1ccccc1 | 40.8% (inactive)
CCCCSc1nnc(-c2ccc(NC(=O)CC)cc2)n1C | -15.8% (inactive)
COc1ccc(OC)c(CNC(=O)C2CCCN(c3nc4ccccc4o3)C2)c1 (stereo not given) | 44.8% (inactive)
CCCCCN(C(=O)NC(=O)Nc1ccccc1C)S(C)(=O)=O | 32.9% (inactive)
CCOC(=O)N1CCN(C(=O)C2CCN(S(C)(=O)=O)CC2)CC1 | -10.2% (inactive)
CCOC(=O)N1CCC(NC(=O)Cn2cc3c(n2)CCCCC3)CC1 | -10.8% (inactive)
CCN(CC)CCN1C(=O)C(=O)/C(=C(/O)c2ccc(OC)c(OC)c2)C1c1ccccn1 (stereo not given) | -10.7% (inactive)
COc1ccc2c(c1)CCc1c(C(=O)N3CCCC3)noc1-2 | -6.1% (inactive)
CCOC(=O)c1ccc(COC(=O)CCc2nc(-c3ccccc3)c(-c3ccccc3)o2)cc1 | 85.6% (active)
CCCCc1nnc(NC(=O)CSc2nc(C)cc(=O)[nH]2)s1 | 14% (inactive)
CCCn1c(SCC(N)=O)nnc1C(C)C | -8% (inactive)
O=C(CCCCn1c(=O)[nH]c2ccccc2c1=O)NCc1ccc2c(c1)OCO2 | 69% (active)
O=C(CN1CCN(c2ccccn2)CC1)NC1CCCCC1 | 23.5% (inactive)
COc1ccc2c(c1OC)C(=O)OC2Nc1nc(-c2ccccc2)cs1 (stereo not given) | 8.8% (inactive)
CCCN1Cc2cccc(C(=O)Nc3ccc(S(=O)(=O)N4CCCCCC4)cc3)c2C1=O | 38% (inactive)

Compound | inhibition
CCn1c(SCCC(C)C)nnc1-c1c[nH]c2ccccc12 | 1.7% (inactive)
O=C(O)C1CC(=O)N(Cc2cccnc2)C1 (stereo not given) | -22% (inactive)
Cc1ccc(C(=O)O)cc1S(=O)(=O)NCC1CCCO1 (stereo not given) | 5.8% (inactive)
COC(=O)C1C(=O)NCC1c1ccc(OC)cc1 (stereo not given) | -19.7% (inactive)
COc1ccc(N/N=C2/CCCCC2=O)cc1 | -10.8% (inactive)
CCc1ccccc1NC(=O)CSc1nnc([C@@H](NC(=O)OC(C)(C)C)C(C)C)o1 | 20.3% (inactive)
CCOc1ccccc1NC(=O)c1cc(S(=O)(=O)N2CCC3(CC2)OCCO3)ccc1F | 6.8% (inactive)
COc1ccc(CCNC(=O)c2ccco2)cc1 | 8.8% (inactive)
CCN1CCN(C(=O)CN(C)S(=O)(=O)c2ccc(OC)cc2)CC1 | -20.1% (inactive)
CC1(C)NC(=O)N(CCCCSc2ccc(Cl)cc2)C1=O | 85.8% (active)
COc1cccc(N=c2oc3c(C)ncc(CO)c3cc2C(N)=O)c1 | 11.4% (inactive)
Nc1c(C(=O)NCc2ccccc2)sc2nc3c(cc12)C(=O)CCC3 | 6% (inactive)
O=C1CCCc2c1nc(-c1cccc(Cl)c1)n2O | 11.3% (inactive)
O=C(Nc1ccccc1[N+](=O)[O-])C1C(c2ccccc2)=C1c1ccccc1 | 18.8% (inactive)
Cc1ccc2nc3n(c(=O)c2c1)CCC3 | 21% (inactive)
CCCCC(=O)N(c1ccc(OC)cc1)C1C=CS(=O)(=O)C1 (stereo not given) | 25.7% (inactive)
CCOC(=O)N1CCN(C(=O)Cc2ccc(-n3c(=S)[nH]c4ccccc4c3=O)cc2)CC1 | 11.8% (inactive)
Clc1ccc2c(c1)C1=C(C(c3ccncc3)O2)C(c2ccc(Br)cc2)n2ncnc2N1 (stereo not given) | 82% (active)
CS(=O)(=O)N(CC(=O)N1CCN(Cc2ccc3c(c2)OCO3)CC1)c1ccc2c(c1)OCO2 | 7.2% (inactive)
COC(=O)c1c(-c2ccc(C)cc2)csc1N | 31.9% (inactive)
COc1cc(OC)c(-n2c(C)cc(C=O)c2C)cc1Cl | 16.9% (inactive)
COC(=O)CN(c1nc(C)c(Cl)c(OC)n1)S(=O)(=O)c1ccc(C)cc1 | 34.3% (inactive)
CCOc1ccc(Cn2c(SCCCCC#N)nc3c2c(=O)n(C)c(=O)n3C)cc1OCC | 31.1% (inactive)
Cc1ccc(-n2c(SCC(=O)Nc3ccc4c(c3)OCO4)nnc2-c2ccoc2C)cc1 | -13.4% (inactive)
CN1CCN(S(=O)(=O)c2ccc(NC(=O)C3CCCO3)cc2)CC1 (stereo not given) | 60% (active)

Source: PubChem BioAssay AID777 (Sanford-Burnham Center for Chemical Genomics, 2007)
